# Values joined by “and” are separate entries in the source; they are usually repeats but may differ in a detail not shown here. Identical values can stand only once. Results filed as inconclusive are left out. A number with no mark means an inactive call. Active and inactive are the calls of the source. The call rests on the fitted dose curve; in most records, active means well fitted curve in the direction sought with a large enough effect; inconclusive means small, poorly fitted or top-dose-only effect, or another doubt; inactive means no such curve, though single readings can be large; an effect the other way counts as inactive or inconclusive.
# Experiments:
# [1] = Viability qHTS for spleen associated tyrosine kinase inhibitor (SYKi) drug resistant MV4-11 cells (AID 1963824); further: nearly all actives have a fitted effect of over 35% in size
# How it was run: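 CellTiter-Glo luminescence, read 10 min after reagent addition, reports viability after a 72 hr compound exposure. Cells are an MV4-11 line made resistant to SYK inhibition, seeded at 500 per well onto compound-containing plates.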
# [2] = Quantitative highthroughput screen to assess conditional lethalithy of NOMO1 cells grown in RPMI1640 with untreated serum (RPMI+s) (AID 1963876); further: nearly all actives have a fitted effect of over 35% in size;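 on Viability: 100% = DMSO wells and 0% = empty wells without cells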
# How it was run: (§1)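 Each medium arm—HPLM with 10% dialyzed FBS, or RPMI1640 with 5 mM glucose and 10% untreated or dialyzed FBS—was screened against an 11-point, 3-fold compound titration for 48 h at 37 °C, with CellTiter-Glo luminescence as endpoint.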
# [3] = Cellular viability qHTS for adrenocortical cancer (ACC) cell line SW-13 (AID 1963989); details: SW-13 ACC cells viability, CellTiter-Glo, 48 h; activity (max response): hits give low values; further: nearly all actives have a fitted effect of over 65% in size;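 on activity (max response): cells grown in serum-free medium with ITS supplement; on the % scale 0 is the no-effect control and ±100 the full control effect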
# How it was run: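 Compound titrations (up to 46 uM final, in DMSO) were applied to SW-13 cells for 48 h at 37C/5% CO2. Reading used CellTiter-Glo after 20 min at room temperature; fitted curves yielded IC50 and efficacy.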
# [4] = Cellular viability qHTS for adrenocortical cancer (ACC) cell line NCI-H295R (AID 1963990); further: nearly all actives have a fitted effect of over 60% in size
# How it was run: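 Readout: CellTiter-Glo luminescence, 20 min RT. Exposure: 48 h, 37C/5% CO2. Cells: NCI-H295R, ITS-DMEM serum-free. Range: up to 46 uM. Analysis: 4PL fit, IC50 plus efficacy.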
# [5] = Quantitative highthroughput screen to assess conditional lethalithy of P12 Ichikawa cells grown in Human Plasma-Like Medium with dialyzed fetal bovine serum (HPLM+ds) (AID 1963879); details: Potency: viability; further: nearly all actives have a fitted effect of over 35% in size; on Viability: series mostly up to about 46 µM
# How it was run: as §1
# [6] = Quantitative highthroughput screen to assess conditional lethalithy of P12 Ichikawa cells grown in RPMI1640 with dialyzed fetal bovine serum (RPMI+ds) (AID 1963880); details: Potency: P12-Ichikawa viability; further: nearly all actives have a fitted effect of over 35% in size;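 on Viability: 100% = DMSO wells and 0% = empty wells on each plate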
# How it was run: as §1
# [7] = Quantitative highthroughput screen to assess conditional lethalithy of P12 Ichikawa cells grown in RPMI1640 with untreated serum (RPMI+s) (AID 1963881); details: Potency: viability; further: nearly all actives have a fitted effect of over 35% in size;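 on Viability: series mostly up to about 46 µM; 100% = DMSO wells and 0% = empty wells without cells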
# How it was run: as §1
# [8] = Quantitative highthroughput screen to assess conditional lethalithy of SEM cells grown in Human Plasma-Like Medium with dialyzed fetal bovine serum (HPLM+ds) (AID 1963882); further: nearly all actives have a fitted effect of over 35% in size; on Viability: series mostly up to about 46 µM
# How it was run: as §1
# [9] = Quantitative highthroughput screen to assess conditional lethalithy of SEM cells grown in RPMI1640 with unreated serum (RPMI+s) (AID 1963883); further: nearly all actives have a fitted effect of over 35% in size;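 on Viability: 100% = DMSO wells and 0% = empty wells without cells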
# How it was run: as §1
# [10] = Quantitative highthroughput screen to assess conditional lethalithy of SEM cells grown in RPMI1640 with dialyzed fetal bovine serum (RPMI+ds) (AID 1963884); further: nearly all actives have a fitted effect of over 35% in size;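 on Viability: series mostly up to about 46 µM; 100% = DMSO control wells and 0% = empty wells without cells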
# How it was run: as §1
# [11] = Quantitative highthroughput screen to assess conditional lethalithy of NOMO1 cells grown in Human Plasma-Like Medium with dialyzed fetal bovine serum (HPLM+ds) (AID 1963878); further: nearly all actives have a fitted effect of over 35% in size;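 on Viability: 100% = DMSO wells and 0% = empty wells on each plate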
# How it was run: as §1
# [12] = Quantitative highthroughput screen to assess conditional lethalithy of NOMO1 cells grown in RPMI1640 with dialyzed fetal bovine serum (RPMI+ds) (AID 1963877); further: nearly all actives have a fitted effect of over 30% in size;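 on Viability: series mostly up to about 46 µM; 100% = DMSO control wells and 0% = empty wells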
# How it was run: as §1
# Potency means the concentration at half of the fitted maximal effect.
SMILES,Potency [1],Potency [2],Potency [3],Potency [4],Potency [5],Potency [6],Potency [7],Potency [8],Potency [9],Potency [10],Potency [11],activity (max response) [3],Potency [12]
CN(C)CCN(C)C(=O)c1ccc(NC(=O)Nc2ccc(-c3nc(N4CCOCC4)c4ccn(CC(F)(F)F)c4n3)cc2)cc1,0.0525 µM (active),132 nM (active),708 nM (active),3.16 µM (active),–,–,–,–,–,–,–,–,–
O=C(O)c1ccc2cc(-c3ccc(O)c(C45CC6CC(CC(C6)C4)C5)c3)ccc2c1,0.417 µM (active),1050 nM (active),–,0.708 µM (active),590 nM (active),418 nM (active),469 nM (active),372 nM (active),372 nM (active),235 nM (active),–,–,–
CN(C)CC(C)(C)CNc1nn2c(-c3ccccc3)nnc2cc1C1CCC1,0.0103 µM (active),20900 nM (active),–,–,10500 nM (active),18700 nM (active),16600 nM (active),–,–,–,10500 nM (active),-3.73%,–
O=C(c1cc(Cc2n[nH]c(=O)c3ccccc23)ccc1F)N1CCN(C(=O)C2CC2)CC1,16.6 µM (active),inactive,–,inactive,–,20900 nM (active),–,–,6620 nM (active),–,–,–,–
CO[C@H]1C=CO[C@@]2(C)Oc3c(C)c(O)c4c(O)c(c5c(c4c3C2=O)NC2(CCN(CC(C)C)CC2)N=5)=NC(=O)C(C)=CC=C[C@H](C)[C@H](O)[C@@H](C)[C@@H](O)[C@@H](C)[C@H](OC(C)=O)[C@H]1C,18.4 µM (active),–,–,–,inactive,inactive,inactive,inactive,inactive,inactive,inactive,–,inactive
COc1cccc2nc(-c3cccs3)nc(NN3C(=O)C=C(C)C3=O)c12,0.148 µM (active),1480 nM (active),11200 nM (active),2.82 µM (active),2090 nM (active),2960 nM (active),2640 nM (active),418 nM (active),935 nM (active),1320 nM (active),469 nM (active),–,–
CNC(=O)CN1CCC(Oc2cc3c(Nc4cccc(Cl)c4F)ncnc3cc2OC)CC1,11.6 µM (active),372 nM (active),562 nM (active),inactive,2640 nM (active),3320 nM (active),–,inactive,–,–,–,–,–
c1ccc2c(Cc3c[nH]c4ccccc34)c[nH]c2c1,20.9 µM (active),inactive,–,–,–,–,–,–,–,20900 nM (active),20900 nM (active),–,–
OC(Cn1cncn1)(Cn1cncn1)c1ccc(F)cc1F,inactive,–,–,inactive,inactive,inactive,inactive,inactive,inactive,inactive,inactive,1.07% and 11%,inactive
Cc1ccc(-n2[nH]c(C)c(N=Nc3cccc(-c4cccc(C(=O)O)c4)c3O)c2=O)cc1C,13.3 µM (active),inactive,–,–,16600 nM (active),–,–,–,–,–,–,7.78%,–
CCS(=O)(=O)Nc1ccc2[nH]c(O)c(C(=Nc3ccc(CN4CCCCC4)cc3)c3ccccc3)c2c1,0.0332 µM (active),–,3550 nM (active),1.26 µM (active),–,–,–,74.3 nM (active),93.5 nM (active),93.5 nM (active),4690 nM (active),–,833 nM (active)
C[C@@H]1CN(Cc2ccc(F)cc2)[C@@H](C)CN1C(=O)c1cc2c(C(=O)C(=O)N(C)C)cn(C)c2cc1Cl,16.4 µM (active),–,–,inactive,inactive,inactive,inactive,inactive,–,–,–,–,inactive
CC(C)C(=O)Nc1ccc([N+](=O)[O-])c(C(F)(F)F)c1,10.6 µM (active) and 18.6 µM (active),–,–,inactive,1870 nM (active),3320 nM (active),2090 nM (active),inactive,inactive,–,–,15.5%,–
O=C1c2c(O)ccc(O)c2C(=O)c2c(NCCNCCO)ccc(NCCNCCO)c21,59.6 nM (active) and 20.9 nM (active),–,–,4.11 µM (active) and 3.98 µM (active),296 nM (active),332 nM (active),264 nM (active),332 nM (active),235 nM (active),332 nM (active),–,–,–
COc1cc2c(NC3CCN(C(C)C)CC3)nc(C3CCCCC3)nc2cc1OCCCN1CCCC1,3.32 µM (active),–,17800 nM (active),12.6 µM (active),–,20900 nM (active),23500 nM (active),16600 nM (active),26400 nM (active),–,23500 nM (active),–,20900 nM (active)
O=C1NC(=O)C(c2cnc3ccccn23)=C1c1cn2c3c(cc(F)cc13)CN(C(=O)N1CCCCC1)CC2,51.7 nM (active) and 372 nM (active),–,–,–,588 nM (active),5880 nM (active),166 nM (active),20.9 nM (active),18.6 nM (active),16.6 nM (active),–,–,inactive
c1nc2nc(Nc3ccc(N4CCOCC4)cc3)nc(NC3CCCCC3)c2[nH]1,317 nM (active) and 366 nM (active),–,–,2.82 µM (active),3320 nM (active),–,2640 nM (active),–,2350 nM (active),2350 nM (active),14800 nM (active),–,–
CCCCC(C)(C)[C@H](O)C=C[C@H]1[C@H](O)CC(=O)[C@H]1CC=CCCCC(=O)O,0.148 µM (active),–,–,inactive,–,–,26400 nM (active),20900 nM (active),–,–,20900 nM (active),–,–
